High-throughput results as filed in PubChem BioAssay.
Compounds with a hit are over-represented: about 4.1% of the library has one in this group of screens.
Shn3 inh set2 – Schnurri-3 reporter inhibition in Clone20 osteoblasts. Clone20 osteoblast Shn3 3'UTR firefly luciferase, 24 h. inhibition, % at 12.5 µM. hit rate 0.52% among 360,000. AID 588674;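 active = mean inhibition of at least 75% with every replicate also reaching 75%; inconclusive = mean inhibition at least 75% but some replicate below; inactive = mean inhibition below 75%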
TWEAK Fn14 block – blocks TWEAK-Fn14 interaction in a reporter cell assay | TWEAK-stimulated Fn14 reporter cells, luciferase luminescence, 8 h | inhibition, % at 10 µM | hit rate 2% among 360,000; in the data active = inhibition above about 50%
Peg3 promoter – inhibitors of Peg3 promoter; HeLa PEG-Prom luciferase reporter, luminescence, overnight; inhibition, % at 20 µM; hit rate 1.7% among 360,000; AID 588405;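 active = inhibition of at least 50% at 20 µM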
TROY NFkB inh – TROY signaling inhibition | Q293 LMP1-TROYcd NF-kB luciferase reporter, 4 h | inhibition, % at 10 µM | hit rate 0.98% among 360,000 | AID 1347056;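 active = compounds whose plate-normalised and pattern-corrected inhibition of the luciferase reporter signal at the single screening dose is 50% or more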
LMP1 NFkB inh – Epstein-Barr LMP1 NF-kappaB reporter inhibition; LMP1-induced NF-kappaB luciferase reporter cells, luminescence; inhibition, % at 12.5 µM; hit rate 0.69% among 350,000; in the data active = inhibition above about 41%; inconclusive = no clear call, values can overlap the other calls
TRPM1 prom inh – reduces MITF-dependent TRPM1 promoter luciferase signal | SK-MEL-5 TRPM1 promoter luciferase, 24 h | hit rate 0.83% among 330,000 | inhibition, % at 12.5 µM;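 active = mean inhibition across replicates of 60% or more, whatever share of single replicates reaches that level; inconclusive = some that reach 60%, reason not given; inactive = mean inhibition across replicates below 60%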
Numbers stand for hits; - = inactive; ? = inconclusive; . = no result shown.

SMILES	Shn3 inh set2	TWEAK Fn14 block	Peg3 promoter	TROY NFkB inh	LMP1 NFkB inh	TRPM1 prom inh
Cc1cc(C)c2c(NC(=O)CCl)nn(C)c2n1	-	-	52	-	-	-
C[C@@H]1CN(Cc2nnnn2CC(=O)NCCCn2cccn2)C[C@H](C)O1	-	-	-	-	-	.
O=C(Nc1nc(-c2ccc(S(=O)(=O)N3CCCC3)cc2)cs1)c1cccs1	-	55	-	53	-	-
Cc1ccc2nc3n(c(=O)c2c1)-c1ncccc1C(=O)NC3Cc1ccc(O)cc1 (stereo unspecified)	-	-	-	-	-	.
CCNc1nc(NC(C)C)nc(N(C#N)C(C)C(=O)N(CC)CC)n1 (stereo unspecified)	-	-	-	-	.	.
Cc1nc(NC(=O)CSc2nc3ccccc3s2)sc1C(=O)N(C)C	-	-	-	-	-	-
COc1ccc(C(=O)/C=C/C(=O)N(CC(=O)NC2CCCCC2)CC2CCCO2)c(O)c1 (stereo unspecified)	-	84	106	50	-	98
Cc1cccc(N2CCN(C(=O)c3noc4c3COc3ccc(C)cc3-4)CC2C)c1 (stereo unspecified)	-	-	-	-	-	-
CCOC(=O)c1c(NC(C)=O)sc2c1CCC(C=O)=C2Sc1ccccc1	-	-	99.4	-	-	-
CCOC(=O)Cc1csc(/N=C/c2c(O)n(-c3ccc(C)c(C)c3)c(=O)c3ccccc23)n1	-	-	-	-	-	66
CC1CCC(NC(=O)c2ccc3c(c2)OCO3)CC1 (stereo unspecified)	-	54	-	-	-	-
COc1ccc(NC(=O)CCCc2ccccc2)cc1OC	-	-	-	-	-	-
COc1ccccc1CNc1nc(NC(C)C)nc2cc(-c3ccccc3)sc12	-	-	75	-	.	.
O=C(Oc1c(-c2ccccc2)c(=O)n2c3c(cccc13)CC2)c1ccc(Cl)cc1	-	-	-	53	-	-
Nc1nc(Cl)nc2c1ncn2C1CC(O)C(CO)O1 (stereo unspecified)	90	-	-	-	-	-
CCOC(=O)c1c(NC(=O)C(=O)N/N=C/c2ccccc2O)sc2c1CCCCC2	94	-	-	-	-	?
CCOC(=O)c1ccc(NC(=O)c2nc[nH]c2C(=O)NCCNC(=O)c2[nH]cnc2C(=O)Nc2ccc(C(=O)OCC)cc2)cc1	88.4	-	90.6	-	-	100.1
Cc1cc(OCC(=O)OCC(=O)c2c(N)n(C)c(=O)n(C)c2=O)ccc1Cl	-	86	-	-	-	-
Cc1cccc(N2CCN(C(=O)c3cccc(N4CCCC4=O)c3)CC2)c1C	-	-	-	-	-	-
O=C1Cc2c([nH]c3ccc(Br)cc23)-c2ccccc2N1	-	79	95	-	-	-
CC(C(=O)N1CCCCCC1)N(c1ccc(Cl)cc1)S(C)(=O)=O (stereo unspecified)	-	-	-	-	-	-
COC1(OC)C=CC(=O)C=C1NC(=O)c1ccccc1OC(C)=O	-	63	50	-	-	-
Cc1cc(C(=O)CCl)c(C)n1Cc1ccco1	-	-	62	-	-	-
Cn1c(=O)c2c(SCC(=O)N3CCCc4ccccc43)nc(C3CC3)nc2n(C)c1=O	-	-	51.8	-	-	-
O=C1CCC(C(=O)OCC(=O)Nc2ccc(Cl)cc2C(F)(F)F)=NN1	-	-	-	-	-	-
SMILES	Shn3 inh set2	TWEAK Fn14 block	Peg3 promoter	TROY NFkB inh	LMP1 NFkB inh	TRPM1 prom inh
CSC(=S)NN=C(C)c1cccc(C)n1	93	91	-	-	-	74
C=CCOc1ccc(/C=N/NC(=O)CN(c2cc(Cl)ccc2OC)S(=O)(=O)c2ccc(C)c([N+](=O)[O-])c2)cc1	-	-	-	-	-	-
CCOc1ccc(-c2ccc(SCC)nn2)cc1	-	64	-	-	-	-
O=C(CCN1CCC(c2ccccc2)C1)c1ccc2c(c1)OCCO2 (stereo unspecified)	-	-	-	-	82	-
CC(=O)N1c2ccccc2Oc2cc3ccccc3cc21	-	-	-	-	-	-
O=C(N/N=C\c1ccc(-c2cccc(Cl)c2)o1)C(=O)NC1CCCC1	-	-	-	-	-	-
CC(C)(O)C(=O)NNC(=S)Nc1cccc(C(F)(F)F)c1	-	-	-	-	-	-
CC(=O)c1c(C)nn(-c2ccccc2)c1C	-	-	-	-	-	-
O=[N+]([O-])c1ccccc1OCCOCCOc1cccc2cccnc12	-	75.0	-	87.2	-	-
COC(=O)C1Cc2c([nH]c3ccccc23)C2(CCN(Cc3ccccc3)CC2)N1 (stereo unspecified)	-	-	-	-	-	-
Nc1nnc(-c2cccnc2)s1	-	-	-	-	-	-
FC(F)(F)c1nc(N2CCCC2)ncc1-c1nnnn1-c1ccccc1	-	51	-	-	-	-
CCN(Cc1ccccc1)S(=O)(=O)c1ccc(C(=O)N(CCCN(C)C)c2nc3ccc(F)cc3s2)cc1	-	-	-	-	-	91
CCOc1ccc2nc(SC3CC(=O)N(c4ccc(C)cc4)C3=O)sc2c1 (stereo unspecified)	96	-	89	-	-	-
O=C(/C=C/c1ccc(Cl)c(C(F)(F)F)c1)N1CCN(c2ccccn2)CC1	-	-	-	-	-	-
Cc1c(OCC(=O)N2CCC(C(=O)NCCCC(=O)O)CC2)ccc2c1oc(=O)c1ccccc12	-	-	-	-	-	-
COCCn1c(C)cc(C(=O)CSc2nc3ccccc3c(=O)[nH]2)c1C	-	69	-	-	-	-
CN(C)Cc1ccc(-c2nc3cccc4c3n2CCNC4=O)cc1	-	-	58	-	-	-
O=C(/C=C/c1ccccc1)CC(O)(c1ccccc1)C(F)(F)F (stereo unspecified)	-	88	105	64	-	-
CC(=O)/C(C(=N)N1CCN(c2cccc(Cl)c2)CC1)=C(\C)O	-	74.8	-	57.1	-	-
N#Cc1c(NCCN)nc(-c2ccco2)c2c1CCCC2	-	-	-	-	78	-
Cc1ccc(Cn2c(C(C)Nc3nc(-c4ccc(F)cc4)cs3)nc3cc(Cl)c(Cl)cc32)cc1 (stereo unspecified)	-	52	-	-	-	-
Cc1noc(C)c1COC(=O)Cc1ccc(Br)cc1	-	-	-	-	-	-
OCC1OC(n2cnc3c(NCc4ccco4)ncnc32)C(O)C1O (stereo unspecified)	?	-	87	-	-	?
Cc1nc2ccccc2n1Cc1ccc(Cl)cc1	88	-	-	-	-	-
COc1cccc(CCNC(=O)c2cc(COc3c(F)cccc3F)on2)c1	-	-	-	-	-	-
Cc1cccc(-n2c(O)c(C=Nc3ccc4c(c3)OCO4)c3ccccc3c2=O)n1	-	-	-	-	-	-
CC(C)c1cccc(-c2ccc3c(c2)S(=O)(=O)c2cccc(C(=O)NCc4ccccc4)c2C3=O)c1	-	-	-	-	-	-
O=C(CCS(=O)(=O)c1ccccc1)Nc1ccc(-c2nc3ccccc3s2)cc1	-	-	-	-	-	-
CCN(CC)S(=O)(=O)c1cccc(-n2c(O)c(C=Nc3ccccc3C(=O)O)c3ccccc3c2=O)c1	-	53	-	-	58	-
